In assay [1] the target is Estrogen receptor (Homo sapiens) + Estrogen receptor beta (Homo sapiens) (UniProt P03372+Q92731). The assay can be described thus: OT_ER_ERaERb_1440: Odyssey Thera (OT) 24-hour HEK293T Protein-Complementation Assay for Estrogen Receptor-alpha/-beta Homodimer (AID 2283356).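 Further: heteromer of ER alpha and ER beta binding domains; hits raise reporter fluorescence and both agonists and antagonists give an increase.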 The method in brief:
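HEK293T cells stably expressing a PCA pair of ERα LBD (aa 310-547) and ERβ LBD (aa 263-489) were dosed for 24 h. Fluorescence intensity increase versus DMSO vehicle was fitted as gain-of-signal.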

Assay [2] deals with Estrogen receptor beta (Homo sapiens) (UniProt Q92731). The assay can be described thus: OT_ER_ERbERb_0480: Odyssey Thera (OT) 8-hour HEK293T Protein-Complementation Assay for Estrogen Receptor-beta/-beta Homodimer (AID 2283357).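 Further: active means signal gain over DMSO baseline.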 The method in brief:
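Homodimerization of ER-beta LBD measured by protein-fragment complementation in HEK293T; 8 h dosing; fixed, Draq5 counterstain; fluorescence intensity gain over DMSO baseline, positive fitting direction; laser scanning cytometry.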

The target of assay [3] is Androgen Receptor/SRC-1 Co-activator, AR (gene 367) (UniProt P10275). The assay can be described thus: OT_AR_ARSRC1_0960: Odyssey Thera (OT) 16-hour HEK293T Protein-Complementation Assay for Androgen Receptor/SRC-1 Co-activator (AID 2283353).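 Further: actives raise the signal above DMSO so potency reflects increased AR and SRC-1 complex.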 The method in brief:
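Stable HEK293T line carries AR and SRC-1 each linked to a Venus fragment; chemicals are applied for 16 h, cells imaged at two wavelengths, and the 488 nm nucleus/cytoplasm ratio is taken as the signal, rising relative to DMSO.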

Assay [4] shares this target. The assay can be described thus: OT_AR_ARSRC1_0480: Odyssey Thera (OT) 8-hour HEK293T Protein-Complementation Assay for Androgen Receptor/SRC-1 Co-activator (AID 2283354).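 Further: hits raise the complementation signal above DMSO so AC50 marks enhancers.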 In outline:
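Split-Venus PCA, stable HEK293T, AR/SRC-1 fusions; 8 h exposure. Readout: 488nm N/C fluorescence ratio, ≥400 cells/image; fitted upward vs DMSO baseline.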

Assay [5] addresses Retinoic acid receptor alpha (Homo sapiens) (UniProt P10276). The assay can be described thus: NVS_NR_hRAR_Antagonist: NovaScreen (NVS) Nuclear Receptor Binding Assay for human Retinoic Acid Alpha Receptor Antagonism (RAR) (AID 2283358). In outline: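 Read-out: time-resolved FRET binding signal, 2 h post-dose, cell-free extracted protein. Antagonism scored as signal loss versus DMSO negative control. Primary single-concentration screen at 25 uM in duplicate; concentration series for actives.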

For assay [6], the target named is human Peroxisome Proliferator-activated Receptor alpha (PPARa), PPARA (gene 5465) (UniProt Q07869). The assay can be described thus: NVS_NR_hPPARa: NovaScreen (NVS) Nuclear Receptor Binding Assay for human Peroxisome Proliferator-activated Receptor alpha (PPARa) (AID 2283359).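 Further: activity means loss of TR-FRET signal versus DMSO baseline.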 The method in brief:
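TR-FRET signal measured at 1 h post-dosing; loss-of-signal versus DMSO negative control taken as activity. Extracted gene-protein, cell-free format. Initial single-point duplicates at 25 uM, then concentration-response retests.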

Assay [7] has as its target rat Mineralocorticoid Receptor (MR), Nr3c2 (gene 25672) (UniProt P22199). The assay can be described thus: NVS_NR_rMR: NovaScreen (NVS) Nuclear Receptor Binding Assay for rat Mineralocorticoid Receptor (MR) (AID 2283355). The method in brief: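 Radioligand displacement, scintillation readout; tissue source adrenalectomized rat brain supernatant. Read 24 h post-dose. Screened in duplicate at 25 uM, DMSO negative control, controls on every plate; actives re-run in concentration series.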

In the next assay the target is PGR (gene 5241) (UniProt P06401). The assay can be described thus: NVS_NR_hPR: NovaScreen (NVS) Nuclear Receptor Binding Assay for human Progestron Receptor (PR) (AID 2283360).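 Further: active means loss of bound radioligand signal versus DMSO baseline.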 In outline: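 Cell-free radioligand binding using receptor protein extracted from T47D cells, read by scintillation counting 18 hours after dosing. Loss of signal relative to DMSO baseline indicates displacement; primary screen single concentration 25 uM in duplicate, actives followed in concentration series.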
Chain of PGR (gene 5241) (P06401 whole entry, looked up): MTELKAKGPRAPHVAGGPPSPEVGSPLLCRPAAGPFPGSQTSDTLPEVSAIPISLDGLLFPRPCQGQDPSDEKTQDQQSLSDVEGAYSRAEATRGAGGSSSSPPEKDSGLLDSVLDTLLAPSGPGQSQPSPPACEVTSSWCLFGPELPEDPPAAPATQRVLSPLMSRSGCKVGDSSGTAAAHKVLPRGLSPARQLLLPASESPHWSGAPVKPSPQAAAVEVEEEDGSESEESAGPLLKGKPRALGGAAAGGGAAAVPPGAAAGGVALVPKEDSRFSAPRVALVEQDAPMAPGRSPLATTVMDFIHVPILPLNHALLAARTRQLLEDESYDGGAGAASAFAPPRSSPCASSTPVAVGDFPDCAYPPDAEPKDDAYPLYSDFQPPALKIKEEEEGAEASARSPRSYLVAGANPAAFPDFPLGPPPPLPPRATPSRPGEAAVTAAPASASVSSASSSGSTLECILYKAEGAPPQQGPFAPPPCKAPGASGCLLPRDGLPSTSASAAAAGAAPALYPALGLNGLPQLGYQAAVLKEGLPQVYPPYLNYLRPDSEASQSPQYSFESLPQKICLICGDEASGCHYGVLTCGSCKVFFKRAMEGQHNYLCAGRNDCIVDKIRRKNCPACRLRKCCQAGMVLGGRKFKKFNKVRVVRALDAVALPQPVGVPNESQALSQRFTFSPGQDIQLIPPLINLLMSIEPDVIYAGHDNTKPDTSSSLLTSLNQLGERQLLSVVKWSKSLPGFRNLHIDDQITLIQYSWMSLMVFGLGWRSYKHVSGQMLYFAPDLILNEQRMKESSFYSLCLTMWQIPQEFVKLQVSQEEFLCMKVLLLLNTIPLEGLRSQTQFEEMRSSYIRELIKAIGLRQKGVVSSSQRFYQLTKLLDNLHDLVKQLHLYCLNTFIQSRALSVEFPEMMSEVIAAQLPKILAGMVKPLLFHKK

Assay [8] concerns the target Retinoic acid receptor alpha (Homo sapiens) (UniProt P10276). The assay can be described thus: NVS_NR_hRARa_Agonist: NovaScreen (NVS) Nuclear Receptor Binding Assay for human Retinoic Acid Alpha Receptor Agonism (RAR) (AID 2283361). In outline:
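TR-FRET signal, 2 h post-dosing; cell-free extracted protein; DMSO = baseline, positive fitting direction; 25 uM single-point duplicate, then concentration series for actives.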

Assay [9] addresses human Thyroid Receptor Alpha (TRa), THRA (gene 7067) (UniProt P10827). The assay can be described thus: NVS_NR_hTRa_Antagonist: NovaScreen (NVS) Nuclear Receptor Binding Assay for human Thyroid Receptor Alpha Antagonism (TRa) (AID 2283362). In outline: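 Cell-free binding assay on extracted receptor protein, read 1 h after chemical dosing by AlphaLISA chemiluminescence; loss of signal relative to DMSO baseline marks antagonism. Primary screen ran in duplicate at 25 uM, with concentration series for actives.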

Broadly, the AC50 is the concentration giving half of the maximal activity seen.

SMILES strings stand for the structures. Where “and” joins values, the source holds several entries; their conditions need not be identical. Identical values can stand only once. Inconclusive results are not listed. Where a structure was tested more than once in an assay, its records may differ in their call. Calls of active or inactive are those of the source. How the source made its calls: active means hit-call score of the fitted dose curve at least 0.9, where 1 is the maximum; inconclusive means response in the unintended direction; inactive means score below 0.9.

Chain of rat Mineralocorticoid Receptor (MR), Nr3c2 (gene 25672) (P22199 whole entry, looked up): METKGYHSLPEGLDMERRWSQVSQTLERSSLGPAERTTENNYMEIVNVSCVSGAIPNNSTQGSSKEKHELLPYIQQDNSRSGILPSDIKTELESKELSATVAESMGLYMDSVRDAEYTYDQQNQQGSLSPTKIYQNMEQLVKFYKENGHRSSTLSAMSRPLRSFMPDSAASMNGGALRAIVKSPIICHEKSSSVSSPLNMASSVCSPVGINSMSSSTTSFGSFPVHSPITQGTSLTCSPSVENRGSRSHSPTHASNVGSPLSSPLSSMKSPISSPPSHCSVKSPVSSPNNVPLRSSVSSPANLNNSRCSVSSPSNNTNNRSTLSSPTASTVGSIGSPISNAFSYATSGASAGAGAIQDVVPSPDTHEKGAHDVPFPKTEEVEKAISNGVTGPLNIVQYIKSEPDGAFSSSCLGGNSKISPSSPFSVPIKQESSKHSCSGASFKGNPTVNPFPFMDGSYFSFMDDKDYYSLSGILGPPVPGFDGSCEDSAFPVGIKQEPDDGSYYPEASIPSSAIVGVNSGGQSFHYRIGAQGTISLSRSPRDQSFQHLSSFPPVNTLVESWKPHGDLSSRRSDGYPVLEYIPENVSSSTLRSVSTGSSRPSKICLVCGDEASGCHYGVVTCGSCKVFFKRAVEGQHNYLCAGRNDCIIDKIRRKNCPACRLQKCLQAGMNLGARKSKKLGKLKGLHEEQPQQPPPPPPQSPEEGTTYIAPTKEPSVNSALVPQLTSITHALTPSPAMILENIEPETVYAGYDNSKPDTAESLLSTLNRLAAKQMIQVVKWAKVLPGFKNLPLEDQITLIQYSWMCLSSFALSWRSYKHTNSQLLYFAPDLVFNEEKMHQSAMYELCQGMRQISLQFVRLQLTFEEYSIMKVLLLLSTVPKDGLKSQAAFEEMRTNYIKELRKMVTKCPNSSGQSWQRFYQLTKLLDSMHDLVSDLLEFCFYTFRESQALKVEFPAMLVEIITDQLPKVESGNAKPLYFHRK
Chain of human Peroxisome Proliferator-activated Receptor alpha (PPARa), PPARA (gene 5465) (Q07869 whole entry, looked up): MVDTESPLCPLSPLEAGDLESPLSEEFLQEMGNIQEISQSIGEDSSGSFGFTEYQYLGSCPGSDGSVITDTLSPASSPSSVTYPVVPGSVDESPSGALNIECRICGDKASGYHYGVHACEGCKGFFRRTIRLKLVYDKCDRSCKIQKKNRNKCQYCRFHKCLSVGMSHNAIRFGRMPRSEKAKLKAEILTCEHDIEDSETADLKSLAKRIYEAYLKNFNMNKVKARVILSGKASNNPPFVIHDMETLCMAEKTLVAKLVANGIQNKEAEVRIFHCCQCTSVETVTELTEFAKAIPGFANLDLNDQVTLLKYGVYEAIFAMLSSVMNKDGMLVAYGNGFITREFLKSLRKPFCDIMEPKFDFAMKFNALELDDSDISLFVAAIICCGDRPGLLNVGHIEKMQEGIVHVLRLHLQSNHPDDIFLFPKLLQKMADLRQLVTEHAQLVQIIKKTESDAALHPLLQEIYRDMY
Chain of Retinoic acid receptor alpha (Homo sapiens) (P10276 whole entry, looked up): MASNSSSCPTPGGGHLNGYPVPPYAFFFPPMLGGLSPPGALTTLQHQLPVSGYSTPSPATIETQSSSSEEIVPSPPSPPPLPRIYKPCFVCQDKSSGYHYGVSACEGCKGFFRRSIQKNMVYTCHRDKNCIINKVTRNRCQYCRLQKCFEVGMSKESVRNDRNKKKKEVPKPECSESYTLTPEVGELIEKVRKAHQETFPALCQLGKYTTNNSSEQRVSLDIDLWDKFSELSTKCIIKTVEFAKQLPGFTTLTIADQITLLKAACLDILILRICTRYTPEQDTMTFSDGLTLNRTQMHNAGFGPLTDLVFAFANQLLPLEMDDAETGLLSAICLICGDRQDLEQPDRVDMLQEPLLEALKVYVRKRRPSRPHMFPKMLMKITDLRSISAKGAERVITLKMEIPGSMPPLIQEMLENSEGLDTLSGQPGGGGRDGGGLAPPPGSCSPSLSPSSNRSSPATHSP
Chain of Androgen Receptor/SRC-1 Co-activator, AR (gene 367) (P10275 whole entry, looked up, the tested form may be a part): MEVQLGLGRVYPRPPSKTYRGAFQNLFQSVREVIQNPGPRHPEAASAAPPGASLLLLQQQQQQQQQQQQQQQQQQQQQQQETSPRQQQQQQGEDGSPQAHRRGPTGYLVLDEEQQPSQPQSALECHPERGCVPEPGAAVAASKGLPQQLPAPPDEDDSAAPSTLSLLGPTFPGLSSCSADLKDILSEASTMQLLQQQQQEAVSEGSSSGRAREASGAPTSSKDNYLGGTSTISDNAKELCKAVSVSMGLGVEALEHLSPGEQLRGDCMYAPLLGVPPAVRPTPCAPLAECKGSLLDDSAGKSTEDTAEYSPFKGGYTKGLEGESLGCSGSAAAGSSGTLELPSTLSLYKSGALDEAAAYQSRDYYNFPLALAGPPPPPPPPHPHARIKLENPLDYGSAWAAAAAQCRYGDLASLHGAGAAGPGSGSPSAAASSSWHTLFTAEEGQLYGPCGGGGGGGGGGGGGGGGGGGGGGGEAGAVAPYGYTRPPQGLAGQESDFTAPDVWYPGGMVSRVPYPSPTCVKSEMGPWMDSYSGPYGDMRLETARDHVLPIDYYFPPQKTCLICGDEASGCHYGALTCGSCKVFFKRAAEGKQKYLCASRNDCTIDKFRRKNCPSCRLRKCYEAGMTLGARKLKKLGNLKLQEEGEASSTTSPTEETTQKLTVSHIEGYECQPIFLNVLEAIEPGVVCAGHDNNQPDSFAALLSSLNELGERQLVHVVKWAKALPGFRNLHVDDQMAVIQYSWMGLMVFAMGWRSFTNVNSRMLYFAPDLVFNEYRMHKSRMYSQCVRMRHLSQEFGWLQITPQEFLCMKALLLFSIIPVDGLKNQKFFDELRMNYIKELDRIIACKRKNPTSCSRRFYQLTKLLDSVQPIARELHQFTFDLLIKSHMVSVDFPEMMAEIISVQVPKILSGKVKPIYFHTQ
Chain of Estrogen receptor (Homo sapiens) + Estrogen receptor beta (Homo sapiens) (P03372 whole entry, looked up, the tested form may be a part): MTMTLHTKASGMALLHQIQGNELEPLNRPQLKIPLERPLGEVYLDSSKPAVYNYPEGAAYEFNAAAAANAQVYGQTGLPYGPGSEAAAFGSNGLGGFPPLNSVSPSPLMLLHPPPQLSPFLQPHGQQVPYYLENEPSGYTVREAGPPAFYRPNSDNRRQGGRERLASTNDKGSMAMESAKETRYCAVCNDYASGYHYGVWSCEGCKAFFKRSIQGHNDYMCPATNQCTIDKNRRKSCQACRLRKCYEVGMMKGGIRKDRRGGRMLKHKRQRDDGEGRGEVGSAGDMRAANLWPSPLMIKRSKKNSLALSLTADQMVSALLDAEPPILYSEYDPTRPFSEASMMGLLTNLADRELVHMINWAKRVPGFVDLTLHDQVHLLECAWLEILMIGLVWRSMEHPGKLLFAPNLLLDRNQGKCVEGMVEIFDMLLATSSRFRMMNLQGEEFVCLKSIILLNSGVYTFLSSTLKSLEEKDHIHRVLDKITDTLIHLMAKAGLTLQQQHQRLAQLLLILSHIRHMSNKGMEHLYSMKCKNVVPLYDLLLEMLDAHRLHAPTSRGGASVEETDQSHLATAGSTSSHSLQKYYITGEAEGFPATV
Chain of Estrogen receptor (Homo sapiens) + Estrogen receptor beta (Homo sapiens) (Q92731 whole entry, looked up, the tested form may be a part): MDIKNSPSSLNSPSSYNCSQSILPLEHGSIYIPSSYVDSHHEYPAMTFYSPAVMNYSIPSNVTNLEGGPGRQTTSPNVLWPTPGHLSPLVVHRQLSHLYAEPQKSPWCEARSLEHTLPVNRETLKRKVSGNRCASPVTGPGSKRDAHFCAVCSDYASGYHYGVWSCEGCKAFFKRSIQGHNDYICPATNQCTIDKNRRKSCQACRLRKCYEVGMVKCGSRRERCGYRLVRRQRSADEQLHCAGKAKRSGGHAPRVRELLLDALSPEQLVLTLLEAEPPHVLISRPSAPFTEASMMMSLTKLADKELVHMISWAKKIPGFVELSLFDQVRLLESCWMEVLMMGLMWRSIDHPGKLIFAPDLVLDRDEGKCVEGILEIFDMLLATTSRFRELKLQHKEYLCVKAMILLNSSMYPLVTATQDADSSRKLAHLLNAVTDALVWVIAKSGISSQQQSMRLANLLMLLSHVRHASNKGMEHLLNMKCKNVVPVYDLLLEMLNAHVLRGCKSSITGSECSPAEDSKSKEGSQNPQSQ
Chain of Estrogen receptor beta (Homo sapiens) (Q92731 whole entry, looked up, the tested form may be a part): as above

Consider `Nc1ccc(N=Nc2ccccc2)cc1`, for which the AC50 in assay [1] was 39.4 µM (active); in assay [2], 34.6 µM (active).
Turning to `CC(C)N(Cc1ccccc1)C(=O)C(C)(C)C`, the outcome in assay [3] and in assay [4] was inactive. The AC50 in assay [2] was 50 µM (active).
Take `CCNS(=O)(=O)C(F)(F)C(F)(F)C(F)(F)C(F)(F)C(F)(F)C(F)(F)C(F)(F)C(F)(F)F`: the result in assay [3], in assay [4], in assay [5] and in assay [6] was inactive.
As to `O=C(Nc1ccccc1)c1ccccc1I`, the result in assay [3], in [4] and in assay [1] was inactive.
With `OCCCBr`, the outcome in [1] and in assay [2] was inactive.
Regarding `ClC1=C(Cl)C2(Cl)C3C(Cl)C=CC3C1(Cl)C2(Cl)Cl` (stereo not given), the result in assay [1] and in [2] was inactive.
As for `C[C@]12C=CC3=C4CCC(=O)C=C4CC[C@H]3[C@@H]1CC[C@@H]2O`, the AC50 in [3] was 1.14 nM (active) and 2.3 nM (active) and 30 nM (active); in [7] it was 69.1 nM (active) and 245 nM (active); in assay [2] it was 370 nM (active) and 12.5 µM (active); with PGR (gene 5241) it was 0.00382 µM (active); in assay [8], 19.6 µM (active) [middle of 4 runs]. The result in [2] was inactive.
For the compound `Cc1ccc([N+](=O)[O-])cc1`, the outcome in [1] and in assay [2] was inactive.
Regarding `CCC[CH2][Sn]([Cl])([CH2]CCC)[CH2]CCC`, in assay [7], the call was inactive. Moreover, the AC50 is 0.0235 µM (active) in assay [6] and 2.92 µM (active) with PGR (gene 5241).
As to `c1ccc2c(c1)oc1ccccc12`, the compound was classed as inactive in assay [2].
For the compound `[Cl-].[Cl-].[Hg+2]`, the outcome in assay [1] and in assay [2] was inactive.
Turning to `COC(=O)Nc1nc2ccccc2[nH]1`, the AC50 in assay [3] was 3.78 µM (active). Also, the result in assay [4] and in assay [2] was inactive.
On to `CCCCCCCCn1sccc1=O`, for which the outcome in assay [1] and in assay [2] was inactive.
As to `CC(C)(OOC(C)(C)c1ccccc1)c1ccccc1`, the AC50 in [3] was 76.2 µM (active); in [4], 71.1 µM (active); in [2], 3.31 µM (active).
As for `O=[N+]([O-])C(Br)(CO)CO`, the AC50 is 71 µM (active) in assay [3] and 72.1 µM (active) in assay [4]. For the same compound, the outcome in assay [1], in assay [2] and in [6] was inactive.
For `CCCCCOC(=O)c1ccccc1C(=O)OCCCCC`, the AC50 in assay [1] is 42 µM (active); in assay [2], 29.9 µM (active).
On to `CC(C)(O)c1cnn2c(-c3ccc(F)c(-c4c(F)cccc4C#N)c3)cnc2n1`, for which the AC50 is 31.7 µM (active) in assay [3] and 95.8 µM (active) in assay [2]. In addition, the compound was called inactive in assay [4].
In the case of `CN(C)c1ccc(C(=O)c2ccc(N(C)C)cc2)cc1`, the result in assay [7] and in assay [2] was inactive.
`[O-][Cl+]O`: the outcome in [1] and in assay [2] was inactive.
With `Nc1ccc([N+](=O)[O-])cc1`, the compound was called inactive (in [3]; in assay [4]; in assay [2]; with PGR (gene 5241)).
For `Cc1cc(N=Nc2ccccc2C)ccc1N`, the AC50 in [3] is 36 µM (active); in assay [4], 67.5 µM (active); in assay [2], 12.1 µM (active). The outcome in assay [6] and in [9] was inactive.
Take `Nc1ccc(Cl)cc1N`: the call in assay [3] and in assay [4] was inactive.
For `CNC(=O)Oc1cccc2c1OC(C)(C)C2`, the outcome in assay [3], in assay [4], in assay [1] and in assay [2] was inactive.
`CC(C)COC(=O)c1ccccc1C(=O)OCC(C)C`: the results for the AC50 in assay [1] and in assay [2] were 31.1 µM (active) and 25.9 µM (active), respectively. In assay [6], the result was inactive.
Turning to `CCCCCCCCCCCCCN1CC(C)OC(C)C1` (stereo not given), the outcome in assay [1] and in assay [2] was inactive.
For `O=C1CCCO1`, the outcome in assay [3], in [4] and in [2] was inactive.
In the case of `OCCOCCO`, the result in assay [1] and in assay [2] was inactive.
Turning to `CCCCC(CC)COC(=O)c1ccc(C(=O)OCC(CC)CCCC)c(C(=O)OCC(CC)CCCC)c1` (stereo not given), the call in assay [3] and in [4] was inactive.
On to `N#CC(Br)Br`, for which the outcome in assay [1] and in [2] was inactive.
Take `c1ccc(C2CO2)cc1` (stereo not given): the result (in [7]; with PGR (gene 5241)) was inactive.
As for `Cc1ccc(N)c(N)c1`, the call in assay [2] was inactive.
As to `C[N+](C)(C)CC1CO1` (stereo not given), the call in [4], in assay [1] and in assay [2] was inactive.
`CO[C@@H]1[C@H](OC(=O)NC(=O)CCl)CC[C@]2(CO2)[C@H]1[C@@]1(C)O[C@@H]1CC=C(C)C`: the concentration at half-maximal activity (AC50) in [3] was 10.7 µM (active); in assay [4] it was 20.1 µM (active). Moreover, the result in [1] and in [2] was inactive.
Turning to `CCN(CC)N=O`, the outcome in [5] was inactive.
As for `Cc1cccc(N)c1N`, in [8], the outcome was inactive.
In the case of `c1ccc2c(c1)-c1cccc3cccc-2c13`, the compound was classed as inactive in assay [8].
Regarding `Clc1ccc(C(c2ccc(Cl)cc2)C(Cl)Cl)cc1`, the outcome in assay [9] was inactive.

Values taken from PubChem BioAssay (EPA / NIEHS).
